# Bioassay records deposited in PubChem BioAssay by National Center for Advancing Translational Sciences (NCATS).
# In the library only some 1.9% were active in any assay of this set; here they are far more common.
# BRCA1 expr act = activators of BRCA1 expression; MCF7-BRCA1-FFLuc reporter, luminescence, 48 h; response scale: scaled: vehicle 0%, 10 µM genistein 100%; Potency, µM (highest dose often 46.1 µM), for inactives: top-dose activation, usual class: activators; 380,000 tested, 1.1% active; AID 624202; note: potency is the fitted concentration of half-maximal effect; nearly all actives have a fitted effect of over 80% in size
#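 Using MCF7 cells harboring a BRCA1 firefly luciferase reporter, plated 2 h before compound pinning, the screen measured luminescence after 48 h incubation. Responses were normalized to DMSO and 10 microM genistein, then fitted for concentration-effect.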
# NPSR antag = neuropeptide S receptor (human) antagonism, cAMP; Q6W5P4; CHO-NPSR cells, cAMP TR-FRET, antagonist mode; Potency, µM (top dose mostly 38.3 µM), for inactives: at the top dose activity change, negative = inhibition, actives largely listed as inhibitors; 220,000 tested, 1% active; note: potency is the fitted concentration of half-maximal effect; % is set by controls: 0 for no effect and ±100 for the full control effect; nearly all actives have a fitted effect of over 50% in size
# RXFP1 ag = RXFP1 (human) receptor agonism | 370,000 tested, 0.3% active | Q9HBX9 | AID 2676 | HEK293T-RXFP1 cAMP TR-FRET, 30 min; response scale: percent of porcine relaxin response, buffer zero | Potency, µM (doses to about 57.5 µM), without a hit: at the top dose activation, most hits filed as activators; note: potency is the fitted concentration of half-maximal effect; % is set by controls: 0 for no effect and ±100 for the full control effect; nearly all actives have a fitted effect of over 60% in size
# Target sequence (Q9HBX9 whole entry, looked up): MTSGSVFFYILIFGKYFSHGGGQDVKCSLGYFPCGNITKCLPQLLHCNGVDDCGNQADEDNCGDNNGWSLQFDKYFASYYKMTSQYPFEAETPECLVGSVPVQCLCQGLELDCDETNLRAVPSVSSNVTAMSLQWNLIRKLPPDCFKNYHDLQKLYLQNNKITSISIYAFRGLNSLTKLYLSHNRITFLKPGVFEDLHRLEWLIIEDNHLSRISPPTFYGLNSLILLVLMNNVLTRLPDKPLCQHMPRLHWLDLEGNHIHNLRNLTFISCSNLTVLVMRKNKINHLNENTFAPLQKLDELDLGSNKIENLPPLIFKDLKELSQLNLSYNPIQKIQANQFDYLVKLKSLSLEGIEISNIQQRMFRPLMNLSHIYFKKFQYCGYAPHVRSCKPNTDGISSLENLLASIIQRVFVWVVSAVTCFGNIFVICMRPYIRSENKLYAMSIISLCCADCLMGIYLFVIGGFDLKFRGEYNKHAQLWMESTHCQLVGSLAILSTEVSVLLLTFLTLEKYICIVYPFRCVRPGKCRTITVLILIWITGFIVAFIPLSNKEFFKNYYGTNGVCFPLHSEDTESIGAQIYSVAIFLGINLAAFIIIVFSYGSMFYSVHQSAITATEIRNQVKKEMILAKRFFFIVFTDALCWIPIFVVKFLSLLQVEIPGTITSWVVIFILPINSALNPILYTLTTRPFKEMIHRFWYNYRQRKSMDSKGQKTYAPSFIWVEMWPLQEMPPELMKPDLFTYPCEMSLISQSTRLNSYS
#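 Agonist response is measured as cAMP accumulation in an RXFP1-transfected HEK293T line under PDE4 inhibition. Values are scaled between buffer-only and 29 nM porcine relaxin, and EC50s come from standard Hill equation fits.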
# Giardia kill = Giardia lamblia killing; Giardia lamblia trophozoite viability; activity change, % at 7.66 µM, hits read low; 340,000 tested, 0.15% active; in the data active = activity change below about -80%; inconclusive = between about -30% and that limit;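 note: parasites exposed to compound for two days anaerobically before the ATP read; % is set by controls: 0 for no effect and ±100 for the full control effect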
#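 ATP-content bioluminescence gauges trophozoite survival. Cells (100/well) receive compound and incubate anaerobically for 48 hrs at 37 deg C; detection reagent follows for 15-30 min at room temperature.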
# IL2 activator = activators of IL-2. activation, % (series mostly up to about 46 µM). IL-2 activation reporter assay, cell-based qHTS; stimulated with anti-CD3/CD4/CD28 beads; in transgenic mouse T cells. AID 652025. 360,000 tested, 0.065% active; in the data active = activation above about 50%; inconclusive = mostly about 30% to 49%; note: 0% is about no effect
#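 Unstimulated transgenic mouse T cells preincubated 60 min with compound, then stimulated with anti-CD3/anti-CD4-coated beads plus anti-CD28 for 18 h at 37 degrees C. IL-2 response read as EGFP and DsRed fluorescence by plate cytometry.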
# RXFP1 antag = antagonists of human relaxin receptor RXFP1; 350,000 tested, 0.59% active; activity change, negative = inhibition, % at 57.5 µM; AID 1259400; Q9HBX9; HEK293-RXFP1, relaxin-stimulated cAMP HTRF, 30 min; active compounds read low;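 active = activity change of -60% or lower, but not beyond a set lower limit; inconclusive = change between -60% and -40%, or beyond the set limit; inactive = change above -40%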; note: % is set by controls: 0 for no effect and ±100 for the full control effect
# The depositor's hits bear a star; ? = inconclusive; · = no result given; ! = not active in a repeat; [ ] = dose if it differs, or a comment. Unless noted, calls come from the whole dose curve; as a rule, active = well fitted curve in the direction sought with a large enough effect; inconclusive = small, poorly fitted or top-dose-only effect, or another doubt; inactive = no such curve, though single readings can be large; an effect the other way counts as inactive or inconclusive.
SMILES,BRCA1 expr act,NPSR antag,RXFP1 ag,Giardia kill,IL2 activator,RXFP1 antag
COc1cccc(S(=O)(=O)N2CCN(c3nc(-c4cccs4)nc4ccccc34)CC2)c1,0%,·,·,-13,·,·
c1ccc(OCc2cc(-c3ccccc3)no2)cc1,5µM*,-15%,-1%,-13,0,-3
Cc1ccc(NC(=O)CCc2c(C)nn(-c3ccc(N4CCCCC4)nn3)c2C)cc1F,3.2µM*,·,2%,-7,-4,-6
N/C(Cc1ccc(Cl)c(Cl)c1)=N\OC(=O)c1cccs1,0%,-8%[46.1 µM],0%,-4,-2,-6
O=C(NCC(c1ccco1)N1CCCC1)c1cc(=O)[nH]c2ccccc12 (stereo not given),-14%,·,·,-16,0,-2
COc1ccc(-n2c(C)cc(C(=O)COC(=O)c3ccc(O)cc3O)c2C)cc1,0%,·,-1%,5,-1,-33
CN(C)c1ccc(/C=C/c2ccncc2)cc1,7.9µM*,-8%[46.1 µM],4%,2,1,-17
Cn1cc(/C=C/c2cc[n+](C)cc2)c2cc(Cl)ccc21,-65%,·,-45%,7,104*,-24
CCn1c2ccccc2c2cc(NC(=O)N3CCCCC3)ccc21,8.9µM*,·,·,·,-4,10
O=C(CSc1ccccn1)c1ccc2c(c1)OCO2,7.1µM*,-3%[46.1 µM],0%,-8,-1,-21
CC(=O)c1ccc(N2CCN(c3ncccn3)CC2)cc1,10µM*,·,3%,-5,1,1
NS(=O)(=O)c1ccc(CCNC(=O)C2CCCCC2)cc1,1%,-3%[46.1 µM],-4%,23,-2,4
CC(C)(C)n1ncc2c(=O)n(CC(=O)OCc3ccccc3)cnc21,37%,-10%[46.1 µM],0%,?,-1,-11
Cc1oc(=O)c(NC(=O)c2cccc(Cl)c2)cc1C(=O)c1ccccc1,-31%,7.9µM*,0%,-8,-5,-37
NC(N)=NN=C(/C=C/c1ccc([N+](=O)[O-])o1)/C=C/c1ccc([N+](=O)[O-])o1,·,·,·,·,·,-16
N#Cc1cc2c(nc1SCc1ccccc1)CCCCC2,2%,?,3%,2,-1,-8
N=C1S/C(=C\c2ccco2)C(=O)N1c1nccs1,-11%,6.3µM*,-1%,-27,-2,-24
O=C(CC(=O)c1ccccc1)Nc1cccnc1Cl,7.1µM*,0%[46.1 µM],2%,-3,1,-2
c1ccc(N2CCN(c3nc4cc5c(cc4s3)OCO5)CC2)cc1,4µM*!,6%[46.1 µM],3%,-14,0,-7
CC1CCc2c(sc(NC(=S)NC(=O)c3ccccc3)c2C#N)C1 (stereo not given),11µM*,14%,-1%,-14,-4,-1
COc1ccc(NC(=O)NC(=O)c2ccccc2)cc1,1.1µM*,·,-2%,-7,1,-1
O=C(COC(=O)C12CC3CC(CC(O)(C3)C1)C2)NCc1ccco1,-6%,·,·,13,·,·
Cc1ccccc1OCC(=O)NCC(C)NC(=O)COc1ccccc1C (stereo not given),-5%,·,·,7,·,·
S=C(NCCc1cccc(Cl)c1)NC1CCCCC1,3.2µM*,·,-2%,-17,-3,-5
CCN(CC)CCCN(C(=O)c1ccco1)c1nc(-c2ccc(Cl)cc2)cs1,3%,·,1%,17,-4,-96*
SMILES,BRCA1 expr act,NPSR antag,RXFP1 ag,Giardia kill,IL2 activator,RXFP1 antag
Cc1cc(/C=N/NC(=O)c2ccncc2)c(C)n1-c1ccccc1,7.9µM*,7%,1%,-8,1,-9
Cc1ccc(C2CC(=O)c3cnc(NC(=O)c4ccco4)nc3C2)cc1 (stereo not given),21%,-5%[46.1 µM],2%,-19,2,-6
Cn1nccc1C(=O)NCc1ccc2c(c1)CCN2C(=O)c1ccc(F)cc1,·,·,3%,·,·,-73*
CN(CC(=O)NC1CCN(Cc2ccccc2)CC1)S(=O)(=O)c1ccc2c(c1)c(=O)n(C)c(=O)n2C,-21%,14%,2%,3,-3,2
COc1cccc(C(=O)Nc2nnc(S(=O)(=O)N3CCCc4ccccc43)s2)c1,·,·,0%,·,·,-32
O=C(COc1ccccc1C(=O)Nc1ccccc1)NC1CCCCC1,0%,·,·,·,·,·
O=C(Nc1cccc(NC(=O)c2cccs2)c1)c1ccc(Br)cc1,15%,·,3%,16,-1,-71*
Cc1c(O)ccc2c1OC(C)(C)CC2,-3%,·,·,·,·,·
O=C(NC(=S)Nc1ccccc1Br)c1ccco1,13µM*,·,3%,29,0,-16
O=C(COc1ncnc2ccccc12)c1ccc2c(c1)OCCO2,?,-5%[46.1 µM],7%,-10,0,7
CCCNC(=O)Cn1c(SCc2ccccc2C)nc2ccncc21,35%,·,·,-24,·,·
CN(C)c1ccc(N=Nc2ccc(S(N)(=O)=O)cc2)cc1,2µM*,·,-3%,?,0,0
O=C(NCc1ccco1)c1sc2cc(F)ccc2c1Cl,13µM*,-2%[46.1 µM],3%,-2,-2,-10
COc1ccc(CNC(=O)CSc2nc(-c3ccccc3)cc(-c3cccs3)c2C#N)cc1,-16%,10µM*,28%,9,0,-7
O=C(Nc1cccnc1)c1ccc([N+](=O)[O-])s1,-43%,·,1%,-87*,0,8
CCOC(=O)c1sc(NC(=O)c2ccccc2)cc1C,?,-21%[46.1 µM],3%,-6,-2,-1
O=C1C(Br)=Cc2cccc3cccc1c23,-13%,-19%,-5%,-2,0,-69*
COc1ccc(NC(=O)Nc2cccc(OC)c2)cc1,11µM*,·,·,6,0,-3
CC(=O)c1ccc(NC(=O)CSc2nc(C3CCCC3)nc3c2c(=O)n(C)c(=O)n3C)cc1,·,·,9%,·,·,-6
COC(=O)Cc1ccc(NC(=O)c2ccc(Br)o2)cc1,13µM*,-12%[46.1 µM],0%,-6,-1,5
Clc1ccccc1-c1nc(-c2ccncc2)no1,1.8µM*!,-6%,1%,-4,2,-2
Cc1nc2c(ccc3nc(NC(=O)c4ccc5c(c4)OCCO5)sc32)s1,2.8µM*,-16%[46.1 µM],3%,?,-1,-4
COc1ccccc1Nc1c2c(nc3ccc(NC(=O)/C=C/c4cccc(OC)c4OC)cc13)CCCC2,·,·,-1%,·,·,-5
